Data on 40 compounds can be found in PubChem BioAssay (NCATS).

Inconclusive results are not listed. Calls of active or inactive are those of the source. Calls follow the shape of the dose curve; as a rule, active = well fitted cell-killing curve with a large enough effect; inconclusive = small, poorly fitted or top-dose-only effect, or effect the other way; inactive = no such curve, though single readings can be large or run the other way.
Potency is read from the fitted curve at half-maximal effect.

A short description of the test: Quantitative High-Throughput drug screen in 47 multiple myeloma cell lines against the NCATS MIPE library collection: KMS12BM_JCRB cell viability assay (AID 1918971). Also: nearly all actives have a fitted effect of over 35% in size. The following applies: KMS12BM myeloma viability, CellTiter-Glo ATP, 48 h; series mostly up to 45.8 µM; viability, % of DMSO: at the top concentration. The text has this: PI: Beverly A. Mock Ph.D.
Laboratory of Cancer Biology and Genetics,
Center for Cancer Research, National Cancer Institute,
National Institute of Health, Bethesda, Maryland
Drug resistance and disease progression are common in multiple myeloma (MM) patients, underscoring the need for new therapeutic combinations. […] We hypothesized that effective combinations would reduce MYC expression and enhance p16 activity. […] These preclinical data identify potentially useful drug combinations for evaluation in drug-resistant MM and reveal potential mechanisms of combined drug sensitivity.
Described herein is the primary MIPE qHTS used to cherrypick compounds. Validated compounds were then further tested for potential synergistic activiy.
[1] Peat TJ, Gaikwad SM, Dubois W, Gyabaah-Kessie N, Zhang S, Gorjifard S, Phyo Z, Andres M, Hughitt VK, Simpson RM, Miller MA, Girvin AT, Taylor A, Williams D, D'Antonio N, Zhang Y, Rajagopalan A, Flietner E, Wilson K, Zhang X, Shinn P, Klumpp-Thomas C, McKnight C, Itkin Z, Chen L, Kazandijian D, Zhang J, Michalowski AM, Simmons JK, Keats J, Thomas CJ, Mock BA. Drug combinations identified by high-throughput screening promote cell cycle transition and upregulate Smad pathways in myeloma. Cancer Lett. 2023 Aug 1;568:216284. doi: 10.1016/j.canlet.2023.216284. Epub 2023 Jun 24. PMID: 37356470; PMCID: PMC10408729.
SEQUENCE No. (e.g., 1, 2, 3, etc.); […] (e.g., Cells, Incubation, Reagent, etc.); VALUE and DESCRIPTION.
1; Cells; 5 uL; white, solid bottom 1536-well Greiner assay plate.
2; Compounds; 23 nL; Kalypsis pin tool (Wako USA) equipped with a 1536-well pin head to transfer to the assay plates.
3; Incubation; 48 hours; 37C incubation.
4; Reagent;5uL; CellTiter Glo (Promega).
5; Detector; 425V; Luminescence; Viewlux PerkinElmer.
NOTES (numbers refer to Sequence numbers above)
1. The cell-based screening methods employed in this study were like those previously published. Briefly, the corresponding myeloma cell lines were screened in 1,536-well plates with 500 cells, 5-uL per well for inhibition of cell viability (assessed by measuring ATP levels with CellTiterGlo).
2. NCATS MIPE 4.0 library of approved and investigational drugs were added using the Kalypsis pin tool. Wells treated with DMSO only for 100% viability and media only wells for 0% viability were used as controls.
3. The assay plates were covered and incubated for 48 hours in a 37C, 5% CO2 incubator with controlled humidity.
4. After 48 hours, CellTilter-GloTM luminescent substrate mix (Promega) reagent was added to the assay plate and plates we incubated for 5 min at room temperature.
5. Signal was measured as median relative luminescence units on a ViewLux (PerkinElmer) multiplate reader.
[1] Heske CM, Davis MI, Baumgart JT, Wilson K, Gormally MV, Chen L, Zhang X, Ceribelli M, Duveau DY, Guha R, Ferrer M, Arnaldez FI, Ji J, Tran HL, Zhang Y, Mendoza A, Helman LJ, Thomas CJ. Matrix Screen Identifies Synergistic Combination of PARP Inhibitors and Nicotinamide Phosphoribosyltransferase (NAMPT) Inhibitors in Ewing Sarcoma. Clin Cancer Res. 2017 Dec 1;23(23):7301-7311. doi: 10.1158/1078-0432.CCR-17-1121. Epub 2017 Sep 12. PMID: 28899971; PMCID: PMC6636827.
Background: In ATP-based viability assays light output follows the ATP content of the culture.
Turning to `O=C1[C@H](Cc2ccc(O)cc2)N2C(=O)CCN(C(=O)NCc3ccccc3)[C@H]2CN1Cc1cccc2ccccc12`, the Potency was 4.18 µM (active).
With `CCCc1nc2c(C)cc(-c3nc4ccccc4n3C)cc2n1Cc1ccc(-c2ccccc2C(=O)O)cc1`, the “viability, % of DMSO” value was 160% (inactive).
With `COc1ccc(-c2ccc3c(N4CCOC[C@H]4C)nc(N4CCOC[C@H]4C)nc3n2)cc1CO`, the Potency was 0.0118 µM (active).
Take `O=C1CCCC2=C1C(c1[nH]ncc1Cl)N=C(Nc1nc3ccccc3o1)N2` (stereo not given): the Potency is 4.69 µM (active).
`COc1ccc(CC2=NN3C([C@@H](CCc4ccccc4)[C@@H](C)O)=NC(C)C3C(=O)N2)cc1OC` (stereo not given in full): the “viability, % of DMSO” value was 129% (inactive).
As to `O=C(O)CCc1ccc(NCc2cccc(Oc3ccccc3)c2)cc1`, the “viability, % of DMSO” value is 128% (inactive).
On to `OCCn1cc(-c2cnc3nnn(Cc4ccc5ncccc5c4)c3n2)cn1`, for which the Potency was 18.7 µM (active).
On to `CCCC(CCC)C(=O)O`, for which the “viability, % of DMSO” value was 168% (inactive).
As to `O=C1CCC(N2C(=O)c3ccccc3C2=O)C(=O)N1` (stereo not given), the Potency is 18.7 µM (active).
Consider `COc1ccc2nc(S(=O)Cc3ncc(C)c(OC)c3C)[nH]c2c1` (stereo not given), for which the “viability, % of DMSO” value is 137% (inactive).
In the case of `CC(C)(N)C(=O)N[C@H](COCc1ccccc1)C(=O)N1CCC2(CC1)CN(S(C)(=O)=O)c1ccccc12`, the Potency was 14.8 µM (active).
On to `CCOC(=O)N[C@@H]1CC[C@@H]2[C@@H](C1)C[C@H]1C(=O)O[C@H](C)[C@H]1[C@@H]2C=Cc1ccc(-c2cccc(F)c2)cn1`, for which the Potency is 20.9 µM (active).
On the same count and under the same terms, the same measure for `CCOC(=O)N1CCC(=C2c3ccc(Cl)cc3CCc3cccnc32)CC1`: 23.5 µM (active).
As for `NNCCc1ccccc1`, the Potency was 14.8 µM (active).
The same measure, in the same setting: the same measure for `Cc1cccc(-c2nn(C(=S)Nc3ccccc3)cc2-c2ccnc3ccccc23)n1`: 14.8 µM (active).
For the compound `CN[C@@H](C)C(=O)N[C@H]1CCCC[C@H]2CC[C@@H](C(=O)N[C@@H](c3ccccc3)c3cn(CCCCc4ccc(CCCCn5cc([C@@H](NC(=O)[C@@H]6CC[C@@H]7CCCC[C@H](NC(=O)[C@H](C)NC)C(=O)N76)c6ccccc6)nn5)cc4)nn3)N2C1=O`, the “viability, % of DMSO” value is 176% (inactive).
On to `COc1ccc(COc2cc3oc(=O)c4cc(C(C)O)ccc4c3cc2OC)cc1` (stereo not given), for which the Potency is 23.5 µM (active).
`O=c1ncn2nc(Sc3ccc(F)cc3F)ccc2c1-c1c(Cl)cccc1Cl`: the Potency is 18.7 µM (active).
On to `COc1ccc2c3n(c(=NC(=O)c4cccnc4)nc2c1OC)CCN3`, for which the “viability, % of DMSO” value was 155% (inactive).
With `Cc1csc(NC(=O)c2sc3nc4c(c(C(F)(F)F)c3c2N)CCC4)n1`, the Potency was 16.6 µM (active).
For the compound `CCN(CC)CCCC(C)Nc1ccnc2cc(Cl)ccc12` (stereo not given), the “viability, % of DMSO” value was 123% (inactive).
As to `CCCCCCCc1ccc(CCc2cccc(O)c2C(=O)O)cc1`, the Potency was 0.332 µM (active).
On to `Cc1ccnc(NS(=O)(=O)c2ccc(NC(=O)Nc3ccc(S(=O)(=O)Nc4nccc(C)n4)cc3)cc2)n1`, for which the Potency is 6.62 µM (active).
Consider `O=C(c1cc(Cc2n[nH]c(=O)c3ccccc23)ccc1F)N1CCN(C(=O)C2CC2)CC1`, for which the “viability, % of DMSO” value is 117% (inactive).
Take `Nc1nc2[nH]cc(CCc3ccc(C(=O)N[C@@H](CCC(=O)O)C(=O)O)cc3)c2c(=O)[nH]1`: the Potency was 20.9 µM (active).
In the case of `COc1ccc(-c2ccc3c(N4CCOCC4)nc(N4C[C@@H](C)O[C@@H](C)C4)nc3n2)cc1CO`, the Potency was 0.0833 µM (active).
Consider `NC(=O)c1ccc(-c2nc(-c3ccc4c(c3)OCCO4)c(-c3ccccn3)[nH]2)cc1`, for which the “viability, % of DMSO” value is 153% (inactive).
Still for that read-out and setting: the same measure for `C[C@]12CC[C@H](O)CC1=CC[C@@H]1[C@H]2CC[C@]2(C)C(c3cccnc3)=CC[C@H]12`: 105% [at 23.2 µM] (inactive); for `Cc1cnc(NC(=O)C2=C(O)c3ccccc3S(=O)(=O)N2C)s1`: 143% (inactive).
The same measure, in the same setting: with `OC(CN1CCC(Cc2ccc(F)cc2)CC1)c1ccc(Cl)cc1` (stereo not given) the figure was 111% (inactive).
Regarding `CCOC(=O)C1=C[C@]2(CC)CCCN3CCc4c(n1c1ccccc41)[C@@H]32`, the Potency was 14.8 µM (active).
Take `N#CC[C@H](C1CCCC1)n1cc(-c2ncnc3[nH]ccc23)cn1`: the Potency is 23.5 µM (active).
Consider `C#Cc1cccc(Nc2ncnc3cc(OCCOC)c(OCCOC)cc23)c1`, for which the Potency is 20.9 µM (active).
For `CCn1cc(C(=O)O)c(=O)c2cc(F)c(N3CCNC(C)C3)c(F)c21` (stereo not given), the “viability, % of DMSO” value is 116% (inactive).
On to `CC[C@H](Nc1ncnc2nc[nH]c12)c1nc2cccc(F)c2c(=O)n1-c1ccccc1`, for which the Potency is 18.7 µM (active).
The same measure, in the same setting: with `Cc1cn[nH]c1` the figure was 0.0132 µM (active).
Same read-out and setting: the same measure for `COc1ccccc1[C@H](c1cccc2ccccc12)[C@@](C)(C#N)C(=O)N1CCC(c2cccc(C(F)(F)F)c2)CC1`: 2.35 µM (active).
On the same count and under the same terms, with `Cc1c(CCOc2ccc(C(=O)O)cc2)c2cc(Cl)ccc2n1C(c1ccccc1)c1ccccc1` the figure was 16.6 µM (active); with `CC1(C)Cc2c(-c3ccccc3)c(-c3ccc(Cl)cc3)c(CC(=O)O)n2C1`, 20.9 µM (active).
Consider `Nc1nc2ccc(OC(F)(F)F)cc2s1`, for which the Potency was 16.6 µM (active).
